PubChem BioAssay (NCI)
About 79,000 compounds went through this panel and 15% of them were active in at least one assay; those are over-represented in the sample as a whole. Rule as the data show it: active = growth inhibition above about 70%; inactive = the rest.

Columns and labels:
[1] = NCI Yeast Anticancer Drug Screen. Data for the rad50 strain (AID 155);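 also: 0% = growth of vehicle-only cultures of the same strain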; details: S. cerevisiae rad50 strain growth inhibition; at 50.0 µM; stronger effect = higher value
Outline: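 Growth of the mutant yeast was measured after compound exposure and referenced to vehicle-treated cultures.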

[2] = NCI Yeast Anticancer Drug Screen. Data for the mec2-1 strain (AID 157); details: S. cerevisiae mec2-1 strain, at 50.0 µM, stronger effect = higher value
Outline: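 Growth inhibition is read against vehicle-treated controls after compound exposure of the mec2-1 yeast strain, which is defective in DNA damage repair or cell cycle control.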

[3] = NCI Yeast Anticancer Drug Screen. Data for the sgs1 mgt1 strain (AID 161);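 also: 0% = growth of cultures given vehicle only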; details: S. cerevisiae sgs1 mgt1 strain, at 50.0 µM, stronger effect = higher value
Outline: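 Compounds are added to genetically altered yeast, and growth is compared with cultures given vehicle alone to give percent inhibition.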

[4] = NCI Yeast Anticancer Drug Screen. Data for the cln2 rad14 strain (AID 165);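 also: 0% = growth equal to vehicle treated cultures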; details: S. cerevisiae cln2 rad14 strain, at 50.0 µM, stronger effect = higher value
Outline: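 Growth inhibition, relative to vehicle-treated controls, is the read-out. The test organism is a yeast strain with defined genetic alterations, cln2 rad14.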

[5] = NCI Yeast Anticancer Drug Screen. Data for the bub3 strain (AID 167); details: S. cerevisiae bub3 mutant strain, at 50.0 µM, stronger effect = higher value
Outline: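 Whole-cell yeast assay. The mutant strain was incubated with compounds, and growth inhibition was determined by comparison with vehicle-treated cells.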

[6] = NCI Yeast Anticancer Drug Screen. Data for the mlh1 rad18 strain (AID 175); details: S. cerevisiae mlh1 rad18 strain growth inhibition; at 50.0 µM; stronger effect = higher value
Outline: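 Cells of a genetically altered yeast strain, deficient in DNA damage repair, were treated with compound. Their growth was then compared with that of vehicle-treated cultures to give inhibition.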

Measured: growth inhibition

CCCN1CCc2c([nH]c3cc(OC)ccc23)C1C (stereo not drawn)
inactive: [1] 27.9% | [2] -4.15% | [3] -5.05% | [4] 1.9% | [5] 7.35% | [6] 3.2%

CCOC(=O)COc1ccc(Cl)cc1CCl
inactive: [1] 3.2% | [2] 6.4% | [3] -10.4% | [4] -10.9% | [5] 21.9% | [6] 1.65%

CC1(C)CC(=O)C(/C(=N/NC(=S)NN)C(=O)Nc2nc3ccc([N+](=O)[O-])cc3s2)C(=O)C1
inactive: [1] 35.8% | [2] 20.2% | [3] -15.2% | [4] -26.9% | [5] 1% | [6] 16.4%

C=CC(=O)OCC(C)(C)COC(=O)C=C
inactive: [1] 3.3% | [2] -34.5% | [3] -16.7% | [4] 16.1% | [5] 19.8% | [6] -12.6%

O=Cc1ccccc1CCn1c(=O)c2cc3c(=O)n(CCc4ccccc4C=O)c(=O)c3cc2c1=O
inactive: [1] 33.7% | [2] 18.9% | [3] 11.8% | [4] -11.8% | [5] -4.35% | [6] 18.8%

O=C1NCCCC1CCO (stereo not drawn)
inactive: [1] -8.35% | [2] -3.65% | [3] -7.95% | [4] -3.65% | [5] 5.5% | [6] -3.85%

COC(=O)C(C(=O)c1ccccc1)C(C(=O)C(=O)Nc1ccc(OC)cc1OC)C(=O)C(=O)c1ccc(C)cc1 (stereo not drawn)
inactive: [1] -1.3% | [2] 10.8% | [3] 3.7% | [4] -3.9% | [5] 2.85% | [6] 19.6%

CCOC(=O)C1(C(=O)OCC)C(C#N)(C#N)C1(C#N)C#N
inactive: [1] -0.8% | [2] 1.75% | [3] -7.2% | [4] -7.3% | [5] -1.65% | [6] -11.3%
